IEC-6 cytotox = kills IEC-6 intestinal cells in KLF5 counter-screen. IEC-6 cytotoxicity, luminescence viability. inhibition, % at 5 µM. 290,000 tested, 0.78% active. AID 1825; in the data active = inhibition above about 22%;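 also: 0% = plate median of test compound wells and 100% = cytotoxic reference compound wells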
Ba/F3 V617F tox = lowers viability of Ba/F3 cells expressing EpoR and JAK2V617F; ATP luminescence; inhibition, % at 5.6 µM; 220,000 tested, 1.1% active; AID 1446;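 active = inhibition above the campaign mean plus 3 SD over all tested compounds, cut at about 24% in these data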;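 also: cytokine-independent growth of Ba/F3 cells driven by EpoR plus mutant JAK2; 0% = DMSO-treated cells and 100% = JAK inhibitor I control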
APP 5UTR inh = APP translation inhibition | SH-SY5Y APP 5'UTR-luciferase reporter, luminescence | 190,000 tested, 0.82% active | inhibition, % at 2 µM;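 active = inhibition above a set limit, derived from the sample mean plus 3 SD, cut at about 45% in these data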
KLF5 inhibitor = kruppel-like factor 5 inhibition; DLD-1 KLF5 promoter-luciferase reporter, luminescence; inhibition, % at 5 µM; 290,000 tested, 0.23% active; AID 1700;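 active = inhibition above a per-plate limit of that plate's mean compound inhibition plus 3 SD, cut at about 60% in these data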;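 also: 0% = DMSO wells and 100% = LY294002 at 200 µM; higher means less KLF5 promoter-driven luciferase light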
BaF3 tox = parental Ba/F3 viability inhibition as JAK2V617F counter-screen | 220,000 tested, 1.1% active | inhibition, % at 5.6 µM | AID 1486 | CellTiter-Glo ATP luminescence;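 active = inhibition above a per-campaign cutoff, the mean inhibition of all tested compounds plus 3 SD, cut at about 27% in these data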;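 also: 0% = DMSO wells and 100% = JAK Inhibitor I control wells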
aSyn UTR inh = MLPCN primary screen, SNCA 5' untranslated region. 300,000 tested, 0.82% active. inhibition, % (tested at 7.5 µM). alpha-synuclein 5'UTR reporter, inhibitor activity; in the data active = inhibition above about 60%;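 also: H4 neuroglioblastoma cells stably carrying SNCA 5'UTR luciferase fusion; 0% = DMSO wells and 100% = positive control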
An asterisk follows results filed as active. Only some compounds are listed: those with a hit (about 2.2% of all), similar ones and a draw of the others.

Screening Nc1ccc(Oc2ccccc2-c2ccccc2)cc1 returned aSyn UTR inh 104*.
For Cc1ccc(CSc2nc3ccncc3[nH]2)cc1 the results were IEC-6 cytotox 7, Ba/F3 V617F tox 4, APP 5UTR inh -148, KLF5 inhibitor 53, BaF3 tox 15 and aSyn UTR inh 73*.
For O=C(NCc1ccccn1)c1cccc(NS(=O)(=O)c2ccccc2)c1 the results were aSyn UTR inh 4.
Screening COc1ccc(C(=O)CC(=O)c2ccc(F)cc2)cc1 returned aSyn UTR inh -165.
`O=[N+]([O-])c1cc(Cl)cc(/C=N\Nc2ccccn2)c1O` gave IEC-6 cytotox -3, Ba/F3 V617F tox -2, APP 5UTR inh 9, KLF5 inhibitor -15, BaF3 tox -2 and aSyn UTR inh 90*.
For COc1ccc2[nH]c(C)c(CCN(Cc3cccs3)C(=S)Nc3ccccc3)c2c1 the results were IEC-6 cytotox 2, Ba/F3 V617F tox 34*, APP 5UTR inh 1, KLF5 inhibitor -4, BaF3 tox 46* and aSyn UTR inh 16.
`COc1ccc(-c2cc(=O)c3ccccc3[nH]2)cc1` gave IEC-6 cytotox 1, Ba/F3 V617F tox -1, APP 5UTR inh -12, KLF5 inhibitor 7, BaF3 tox 2 and aSyn UTR inh -79.
For C(#Cc1ccccc1)C[N+]1(CC#Cc2ccccc2)CCCCC1 the results were IEC-6 cytotox -1, Ba/F3 V617F tox 87*, APP 5UTR inh 2, KLF5 inhibitor 12, BaF3 tox 69* and aSyn UTR inh 28.
Cc1ccc(NC(=O)CCS(=O)(=O)c2ccc3c(c2)NC(=O)C(C)S3)cc1Cl (stereo not drawn) was read as IEC-6 cytotox -6, KLF5 inhibitor -2 and aSyn UTR inh 27.
Screening CC(=O)NCCc1c[nH]c2ccc(OCC(O)CNC(C)(C)C)cc12 (stereo not drawn) returned IEC-6 cytotox 2, Ba/F3 V617F tox -4, KLF5 inhibitor 2, BaF3 tox 2 and aSyn UTR inh 4.
CC[n+]1c(C)cc2c(sc3ccccc32)c1C was read as IEC-6 cytotox 0, Ba/F3 V617F tox 88*, APP 5UTR inh 4, KLF5 inhibitor -37 and BaF3 tox 71*.
O=C(CN(Cc1ccccc1)S(=O)(=O)c1ccccc1)N/N=C/c1ccc([N+](=O)[O-])cc1 was read as IEC-6 cytotox -5, Ba/F3 V617F tox 1, APP 5UTR inh 10, KLF5 inhibitor -16, BaF3 tox 95* and aSyn UTR inh 8.
Screening COc1ccc(C(C)=O)c(Oc2cc(NN3CCCCC3)c([N+](=O)[O-])cc2[N+](=O)[O-])c1 returned IEC-6 cytotox -1, KLF5 inhibitor -20 and aSyn UTR inh -9.
Screening COc1ccc(-c2nc(CCl)cs2)cc1 returned IEC-6 cytotox -2, Ba/F3 V617F tox -3, APP 5UTR inh -4, KLF5 inhibitor -29, BaF3 tox 0 and aSyn UTR inh -142.
COc1ccc(/C=N/n2cnc3c([nH]c4ccc(C)cc43)c2=O)cc1CN1CCCC1 was read as IEC-6 cytotox 6, Ba/F3 V617F tox 4, KLF5 inhibitor -13, BaF3 tox 6 and aSyn UTR inh -17.
`O=C(Oc1ccc(NC2=C(Cl)C(=O)c3ccccc3C2=O)cc1)c1ccc([N+](=O)[O-])cc1` gave IEC-6 cytotox -4, Ba/F3 V617F tox 2, APP 5UTR inh 41, KLF5 inhibitor -50, BaF3 tox 6 and aSyn UTR inh -109.
`CN(Cc1cccnc1)Cc1cn(Cc2ccccc2)nc1-c1ccc2c(c1)OCO2` gave IEC-6 cytotox -7, Ba/F3 V617F tox -4, APP 5UTR inh -2, KLF5 inhibitor -31, BaF3 tox 2 and aSyn UTR inh 1.
`COc1ccc(-c2cc(C3CCN(c4cc(Cl)nc(N)n4)CC3)[nH]n2)cc1` gave IEC-6 cytotox 5, Ba/F3 V617F tox -5, APP 5UTR inh -4, KLF5 inhibitor -17, BaF3 tox 2 and aSyn UTR inh 39.
Screening COc1cc(/C=C/c2ccc3cccc(O)c3n2)cc(Br)c1OC returned IEC-6 cytotox -1, KLF5 inhibitor -63 and aSyn UTR inh -81.
